Test results from PubChem BioAssay AID651605 (National Center for Advancing Translational Sciences (NCATS), 2012).
“And” between values parts separate entries of the source, which are not always exact repeats. Equal values may be shown once. Inconclusive results are not listed. Values without a mark were called inactive. The source made the active and inactive calls. Calls come from the whole dose curve; as a rule, active = well fitted inhibition curve with a large enough effect; inconclusive = small, poorly fitted or top-dose-only effect; inactive = flat fitted curve, though single readings scatter.

Biological target: Ubiquitin carboxyl-terminal hydrolase 1 (Homo sapiens) (UniProt O94782)
Sequence (O94782 whole entry, looked up): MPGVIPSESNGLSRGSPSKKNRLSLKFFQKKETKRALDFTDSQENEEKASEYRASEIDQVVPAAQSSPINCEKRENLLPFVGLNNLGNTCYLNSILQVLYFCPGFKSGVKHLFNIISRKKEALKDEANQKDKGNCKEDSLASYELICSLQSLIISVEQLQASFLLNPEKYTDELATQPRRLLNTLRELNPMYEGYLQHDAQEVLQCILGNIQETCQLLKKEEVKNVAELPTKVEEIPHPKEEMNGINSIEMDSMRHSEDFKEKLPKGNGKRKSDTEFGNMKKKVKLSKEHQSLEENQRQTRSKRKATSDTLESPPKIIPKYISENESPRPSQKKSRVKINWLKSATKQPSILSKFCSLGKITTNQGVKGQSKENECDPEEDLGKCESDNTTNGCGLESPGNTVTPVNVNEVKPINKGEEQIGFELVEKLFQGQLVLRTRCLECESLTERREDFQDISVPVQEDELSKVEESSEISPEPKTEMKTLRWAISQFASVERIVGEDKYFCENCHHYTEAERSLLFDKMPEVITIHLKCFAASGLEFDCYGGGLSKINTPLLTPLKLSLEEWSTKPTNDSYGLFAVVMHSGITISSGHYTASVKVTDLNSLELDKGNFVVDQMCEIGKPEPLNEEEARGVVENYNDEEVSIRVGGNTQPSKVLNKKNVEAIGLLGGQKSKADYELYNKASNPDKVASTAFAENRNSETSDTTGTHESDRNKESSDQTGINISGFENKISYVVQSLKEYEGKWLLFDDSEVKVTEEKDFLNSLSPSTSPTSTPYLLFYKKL
Test: Inhibitors of USP1/UAF1: SAR in Primary Assay
Conditions: Recombinant USP1/UAF1, Ub-Rhodamine cleavage fluorescence; series mostly up to 57.1 µM; activity change, negative = inhibition: at the top concentration
Excerpt: Deubiquitinating enzymes (DUBs) are a class of enzymes that can cleave isopeptide bond formed between the C-terminal carboxylate of ubiquitin and a lysine side-chain amino group on the target protein. Among them, ubiquitin specific proteases (USPs) constitute the largest DUB family. Human USPs are emerging as promising targets for pharmacological intervention because of their connection to a number of human diseases, including prostate, colon and breast cancer (1, 2), pediatric acute lymphoblastic leukemia (3), and familial cylindromatosis (4). The advantage of inhibiting USPs lies in the potential specificity of therapeutic intervention that can lead to better efficacy and reduce nonspecific side effects. In a collaboration between the University of Delaware and the NIH Chemical Genomics Center, a high-throughput screen assay was developed to screen for USP1/UAF1 inhibitors (5). This assay was used to test the analogs that were synthesized based on SAR around the original hit. NIH Chemical Genomics Center [NCGC] NIH Molecular Libraries Probe Centers Network [MLPCN] MLPCN Grant: DA030552-01 Assay Submitter (PI): Zhihao Zhuang, University of Delaware 1. Priolo, C., et al. (2006) The isopeptidase USP2a protects human prostate cancer from apoptosis. Cancer Res 66, 8625-8632 2. Popov, N., et al. (2007) The ubiquitin-specific protease USP28 is required for MYC stability. Nat Cell Biol 9, 765-774 3. De Pitta, C., et al. (2005) A leukemia-enriched cDNA microarray platform identifies new transcripts with relevance to the biology of pediatric acute lymphoblastic leukemia. Haematologica 90, 890-898 4. Kovalenko, A., et al. (2003) The tumour suppressor CYLD negatively regulates NF-kappaB signalling by deubiquitination. Nature 424, 801-805 5. Chen, J., et al. (2011) Selective and cell-active inhibitors of the USP1/ UAF1 deubiquitinase complex reverse cisplatin resistance in non-small cell lung cancer cells. Chem Bio 18(11):1390-400.
3 microliters of reagents (buffer in columns 3 and 4 as negative control and 1nM USP1/UAF1 complex in columns 1, 2, and 5-48) are dispensed into Greiner black solid bottom 1536-well assay plates. Compounds are then transferred via Kalypsys pin tool equipped with 1536-pin array (10nl slotted pins, V&P Scientific, San Diego, CA). Following an incubation step of 15 min at room temperature, 1ul of Ub-Rho substrate (150nM final concentration) is added to initiate the reaction. The plates are immediately centrifuged at 1000 rpm for 15 seconds, and subsequently transferred to a ViewLux high-throughput CCD imager (PerkinElmer) wherein kinetic measurements of fluorescence are acquired using 480 nm excitation/540 nm emission filter set (6 reads every 60 seconds, see Table 1). All reagents are diluted in an assay buffer consisting of 50mM HEPES (pH 7.8), 0.5mM EDTA, 0.1 mg/ml BSA, 1mM TCEP, and 0.01% Tween-20.

SMILES	Potency	activity change, negative = inhibition [%]
CSc1ccccc1-c1ncc(C)c(NCc2ccc(-c3cccnc3)cc2)n1	541 nM (active)	
Cc1cnc(-c2ccccc2C(C)C)nc1NCC1CCN(c2cnccn2)CC1	121 nM (active)	
CC(C)c1ccccc1-c1nc2c(c(NCc3ccc(-c4cccnc4)cc3)n1)CCNC2	482 nM (active)	
Cc1cnc(-c2ccccc2C(C)O)nc1NCC1CCN(c2cccnc2)CC1 (stereo not given)	2410 nM (active)	
Cc1ccc(N2CCC(CNc3nc(-c4ccccc4C(C)C)ncc3C)CC2)cn1	171 nM (active) and 60.7 nM (active)	
Cc1cnc(-c2ccccc2C(C)C)nc1NC(C)c1ccc(-c2cccnc2)cc1 (stereo not given)	136 nM (active)	
CSc1cnc(-c2ccccc2C(C)C)nc1NCc1ccc(-c2cccnc2)cc1	85.7 nM (active)	
Cc1cnc(-c2ccccc2C(C)C)nc1NCc1ccc(-c2nn[nH]n2)cc1	3830 nM (active)	
FC(F)c1ccccc1-c1nc(NCc2ccc(-c3cccnc3)cc2)c2ccccc2n1	1360 nM (active)	
FC(F)(F)c1ccc(-c2nc(NCc3ccc(-c4ccnc(C(F)(F)F)c4)cc3)c3ccccc3n2)cc1		-12.9
Cc1ccc(-c2ccc(CNc3nc(-c4ccccc4C(C)C)ncc3C)cc2)cn1	42.9 nM (active)	
CC(C)c1ccccc1-c1nc(NCc2ccc(-c3cccnc3)cc2)c2cccn2n1	215 nM (active)	
N#Cc1cccc(-c2ccc(CNc3nc(-c4ccccc4C(F)(F)F)nc4ccccc34)cc2)c1	2710 nM (active)	
FC(F)(F)c1ccccc1-c1nc(NCc2ccc(-c3cccnc3)cc2)c2sccc2n1	857 nM (active)	
Cc1nc(NCc2ccc(-c3cccnc3)cc2)c2ccccc2n1		-15.4
FC(F)(F)c1ccccc1-c1nc(NCc2ccc(C3CCCCC3)cc2)c2ccccc2n1	6810 nM (active)	
Cc1cnc(-c2ccccc2C(C)C)nc1NCC1CCN(c2cccnc2)C1 (stereo not given)	429 nM (active)	
CC(C)c1ccccc1-c1ncc(F)c(NC(C)(C)c2ccc(-n3ccnn3)cc2)n1	4820 nM (active)	
Cc1cnc(-c2ccccc2C(C)C)nc1NCC1CN(c2cccnc2)C1	6810 nM (active)	
CC(C)(Sc1ccc(CCN(CCCCC2CCCCC2)C(=O)NC2CCCCC2)cc1)C(=O)O	24100 nM (active)	

SMILES	Potency	activity change, negative = inhibition [%]
COc1cnc(-c2ccccc2C(C)C)nc1NCc1ccc(-c2cccnc2)cc1	42.9 nM (active)	
Cc1ccc(-c2ccc(C(C)Nc3nc(-c4ccccc4C(C)C)ncc3C)cc2)cn1 (stereo not given)	341 nM (active)	
CC(Nc1nc(-c2ccccc2C(F)(F)F)nc2ccccc12)c1ccc(-c2ccccc2)cc1 (stereo not given)	4820 nM (active)	
CCc1ccccc1-c1nc(NCc2ccc(-c3cccnc3)cc2)c2ccccc2n1	607 nM (active)	
Cc1cnc(-c2ccccc2C(C)C)nc1NCc1cccnc1	2150 nM (active)	
CC(C)c1ccccc1-c1nccc(NCc2ccc(-c3ccnc(C(F)(F)F)c3)cc2)n1	764 nM (active)	
Cc1cnc(-c2ccccc2C(C)(C)C)nc1NCc1ccc(-n2ccnn2)cc1	136 nM (active)	
FC(F)(F)c1cc(-c2ccc(CNc3nc(-c4ccncc4)nc4ccccc34)cc2)ccn1	19200 nM (active)	
CC(C)c1ccccc1-c1nc(NCc2ccc(-c3cccnc3)cc2)c2sccc2n1	121 nM (active)	
Cc1cccc(CNc2nc(-c3ccccc3C(C)C)ncc2C)c1	136 nM (active)	
CC(C)c1ccccc1-c1nc(NCc2ccc(-c3cccnc3)cc2)c2occc2n1	152 nM (active)	
CC(C)c1ccccc1-c1nc(NCc2ccc(-c3cccnc3)cc2)c2ccccc2n1	152 nM (active)	
Cc1cnc(-c2ccccc2C(C)C)nc1NCC1CCN(C2COC2)CC1	15200 nM (active)	
Fc1cnc(-c2ccccc2C(F)F)nc1NCC1CCN(c2cnccn2)C1 (stereo not given)	21500 nM (active)	
Cc1cnc(-c2ccccc2C(C)C)nc1NCc1ccc(-c2ccnc(C(F)(F)F)c2)cc1	383 nM (active)	
Cc1ccc(N2CCC(CNc3nc(-c4ccccc4C(C)C)ncc3F)CC2)cn1	96.1 nM (active)	
Cc1cnc(-c2ccccc2OC(C)C)nc1NCc1ccc(-n2ccnn2)cc1	429 nM (active)	
FC(F)(F)c1ccccc1-c1nccc(NCc2ccc(-c3cccnc3)cc2)n1	541 nM (active)	
Cc1cnc(-c2ccccc2N(C)C)nc1NCc1ccc(-c2cccnc2)cc1	429 nM (active)	
Clc1ccccc1-c1nc(NCc2ccc(-c3cccnc3)cc2)c2ccccc2n1	857 nM (active)	
